Sampled rows, rich in hits. Any-hit rate of the full collection: about 2.5%.
HTT promoter inh = Primary qHTS for Identification of Small Molecule Inhibitors of Huntingtin Promoter Activity | HEK293 HTT promoter firefly luciferase reporter, 24 h | Potency, µM (titrated, usually from 57.5 µM), usual class: inhibitors | hit rate 0.93% among 48,000 | AID 1508623, 2021; further: nearly all actives have a fitted effect of over 50% in size
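Quantitative HTS used concentration series of up to 57.5 uM final on HEK293 luciferase reporter cells, 24 h at 37 degrees C. Readout was Dual-Glo firefly luminescence.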
NTMT1 inh = Primary qHTS for Inhibitors of N-terminal methyltransferase 1 (NTMT1): MTaseGlo Assay | NTMT1 MTase-Glo SAH luminescence, purified enzyme | hit rate 2.5% among 59,000 | Potency, µM (top dose mostly 114 µM), usual class: inhibitors | AID 1645870, 2021; further: nearly all actives have a fitted effect of over 65% in size
Target sequence (Q9BV86 whole entry, looked up): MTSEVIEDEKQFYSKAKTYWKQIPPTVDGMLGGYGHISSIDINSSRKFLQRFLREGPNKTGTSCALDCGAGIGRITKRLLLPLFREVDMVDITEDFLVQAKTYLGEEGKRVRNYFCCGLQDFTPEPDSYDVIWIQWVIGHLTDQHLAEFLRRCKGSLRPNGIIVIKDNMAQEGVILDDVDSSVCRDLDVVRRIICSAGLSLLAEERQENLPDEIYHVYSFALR
FH mod = Identification of activators of human fumarate hydratase by quantitative high-throughput screening. Potency, µM (series often up to 79.9 µM), most hits filed as inhibitors. hit rate 0.22% among 54,000. FH coupled MDH/diaphorase resazurin fluorescence, 15 min. AID 1347055, 2019; further: the screen sought activators but most active calls are inhibition curves; nearly all actives have a fitted effect of over 45% in size
GALK inh = qHTS Assay for Inhibitors of Human Galactokinase (GALK): NCGC Sytravon Library Screen | 44,000 tested, under 10 active | AID 1347072, 2019 | Potency, µM (series often up to 57.5 µM), actives largely listed as inhibitors | recombinant GALK, Kinase-Glo ATP luminescence, 1 h
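Human GALK (5 nM) was incubated with 35 uM ATP and 100 uM galactose in 20 mM HEPES pH 8.0 with MgCl2, NaCl, DTT and BSA for 1 h at room temperature. Remaining ATP was measured by Kinase-Glo Plus luminescence.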
HTT-AS promoter = Primary qHTS for Identification of Small Molecule Activators of Huntingtin-Antisense Promoter Activity. AID 1508624, 2021. Potency, µM (titrated, usually from 57.5 µM), usual class: activators. HEK293 HTT-AS promoter firefly luciferase reporter, 24 h; response scale: percent change from vehicle, -100% = no light. hit rate 0.24% among 48,000; further: nearly all actives have a fitted effect of over 55% in size
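HEK293 luciferase promoter-reporter cells (2,500/well) plated 24 h, then compounds added at up to 57.5 uM final for 24 h at 37 °C. Firefly luminescence by Dual-Glo, normalized to vehicle (0%) and zero RLU (-100%).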
DYRK1A inh = Assay for Inhibitors of Dual-Specificity Tyrosine-(Y)-Phosphorylation Regulated Kinase 1A (Kinase-Glo assay). shares compounds with NTMT1 inh. recombinant DYRK1A, Kinase-Glo ATP depletion luminescence. Potency, µM (highest dose often 76.9 µM), usual class: inhibitors. hit rate 80% among 100. AID 2705, 2010
CLK4 KinaseGlo = Confirmation Assay for Inhibitors of CDC-like Kinase 4 (Kinase-Glo Assay): SAR round 2. shares compounds with NTMT1 inh. recombinant Clk4, Kinase-Glo ATP luminescence, 4.5 h. Potency, µM (titrated, usually from 76.9 µM), actives largely listed as inhibitors. hit rate 90% among 90. AID 493204, 2011
Sfp qHTS opt = qHTS Assay for Inhibitos of Bacillus subtilis Sfp phosphopantetheinyl transferase (PPTase): Chemistry Optimization Followup; purified Sfp PPTase enzyme activity, qHTS; shares compounds with NTMT1 inh; hit rate 78% among 230; AID 540350, 2011; Potency, µM (doses to about 114 µM), most hits filed as inhibitors
Bsub HM489 growth = qHTS for Inhibitos of Bacillus subtilis Sfp phosphopantetheinyl transferase (PPTase): Chemistry Optimization Followup in B. Subtilis HM489 | shares compounds with NTMT1 inh | B. subtilis HM489 (acpS-) growth, BacTiter-Glo, 5 h | Potency, µM (titrated, usually from 114 µM), most hits filed as inhibitors | hit rate 50% among 220
Sfp gel opt = Gel-Based Assay for Inhibitos of Bacillus subtilis Sfp phosphopantetheinyl transferase (PPTase): Chemistry Optimization Followup | shares compounds with NTMT1 inh | purified Sfp PPTase, gel-based product detection | Potency, µM (highest dose often 250 µM), most hits filed as inhibitors | hit rate 54% among 220 | AID 540355, 2011
Sfp inh SAR2 = qHTS Assay for Inhibitors of Bacillus subtilis Sfp phosphopantetheinyl transferase (PPTase): SAR Round 2; hit rate 87% among 230; purified Sfp enzyme, PPTase activity, qHTS; Potency, µM (titrated, usually from 57.1 µM), hits mostly inhibitors; shares compounds with NTMT1 inh
USP2 K63 confirm = Confirmation Assay for Inhibitors of Ubiquitin-specific Protease USP2a Using CHOP2 as the Reporter: K633; hit rate 80% among 30; Potency, µM (doses to about 57.5 µM), hits mostly inhibitors; USP2 cleavage of DiUb K63-3IQF, fluorescence kinetic; shares compounds with NTMT1 inh
Casp6 inh = qHTS for Inhibitors of Ubiquitin-specific Protease USP2a Using CHOP2 as the Reporter: Caspase 6 Assay. shares compounds with NTMT1 inh. Caspase 6 enzyme, Caspase-Glo 6 luminescence. activity change, negative = inhibition, % at 46.1 µM. 30 tested, under 10 active. AID 652277, 2013
Target sequence (P55212 whole entry, looked up): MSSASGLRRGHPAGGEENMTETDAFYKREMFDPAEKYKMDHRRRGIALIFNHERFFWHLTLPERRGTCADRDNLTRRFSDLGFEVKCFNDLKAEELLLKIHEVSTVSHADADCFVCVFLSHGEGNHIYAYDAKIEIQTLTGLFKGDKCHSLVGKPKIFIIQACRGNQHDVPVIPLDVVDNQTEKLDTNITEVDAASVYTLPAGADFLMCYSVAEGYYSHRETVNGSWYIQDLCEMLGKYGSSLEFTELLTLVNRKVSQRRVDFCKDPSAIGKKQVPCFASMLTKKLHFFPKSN
HSD17B4 counter = Extended Characterization of HPGD Inhibitors: Counterscreen Against HSD17b4 | shares compounds with NTMT1 inh | purified HSD17B4, estradiol/NAD+, NADH fluorescence | Potency, µM (highest dose often 57.1 µM), usual class: inhibitors | hit rate 10% among 230
ALDH1A1 inh = Extended Characterization of HPGD Inhibitors: Counterscreen Against ALDH1A1; shares compounds with NTMT1 inh; recombinant ALDH1A1, NADH fluorescence, propionaldehyde/NAD+; Potency, µM (top dose mostly 57.1 µM), hits mostly inhibitors; hit rate 93% among 230
NNMT counter = Counterscreen qHTS for Inhibitors of N-terminal methyltransferase 1 (NTMT1): NNMT MTaseGlo assay; shares compounds with NTMT1 inh; NNMT MTase-Glo luminescence, SAH detection; Potency, µM (series often up to 57.1 µM), usual class: inhibitors; hit rate 10% among 120; AID 1645878, 2021
Hits are given with their value; n = inactive; u = inconclusive; x = no result given. The call rests on the fitted dose curve; in most records, active means well fitted curve in the direction sought with a large enough effect; inconclusive means small, poorly fitted or top-dose-only effect, or another doubt; inactive means no such curve, though single readings can be large; an effect the other way counts as inactive or inconclusive.

SMILES	HTT promoter inh	NTMT1 inh	FH mod	GALK inh	HTT-AS promoter	others
Cc1cc(-c2ncc(CC(=O)Nc3ccc(-c4cnccn4)cn3)cc2C)ccn1	n	n	n	x	n	NNMT counter=u
CCN(CC)CCNC(=O)c1cc2c(=O)[nH]c3ccc(C)cc3c2s1	n	u	n	n	n
CC(C)c1ccccc1-c1ncc(F)c(NCC2CCN(c3cnccn3)C2)n1 (stereo unspecified)	x	n	x	x	x
Cc1ccc(S(=O)(=O)Nc2cnccc2C(=O)Nc2nc(-c3ccc(-c4ccccc4)cc3)cs2)cc1	x	n	x	x	x	USP2 K63 confirm=1.72µM;Casp6 inh=n
Cc1ccnc(NC(=S)N2CCNCC2)c1	x	u	x	x	x	Sfp qHTS opt=n;Bsub HM489 growth=u;Sfp gel opt=n;Sfp inh SAR2=14.5µM;HSD17B4 counter=n;ALDH1A1 inh=27.1µM
Cc1ccc(S(=O)(=O)Nc2cnccc2C(=O)Nc2nc(-c3cccc(C)c3)cs2)cc1	x	x	x	x	x	USP2 K63 confirm=1.93µM;Casp6 inh=n
COc1cc(CCc2ccc(OCC=C(C)C)cc2)cc(OC)c1OC	x	n	n	x	x	NNMT counter=n
O=C(NCc1ccccc1)[C@H](Cc1ccccc1)NC(=O)[C@H]1O[C@@H]1C(=O)NCCc1ccc(O)cc1	x	n	x	x	x
Cc1ccnc(NC(=S)N2CCc3ccccc3C2)c1	x	u	x	x	x	Sfp qHTS opt=9.37µM;Bsub HM489 growth=33.2µM;Sfp gel opt=3.16µM;Sfp inh SAR2=1.02µM;HSD17B4 counter=n;ALDH1A1 inh=3.04µM
OCCCNc1cc(-c2ccnc(Nc3cccc(Cl)c3)n2)ccn1	u	4.47µM	n	x	n	NNMT counter=25.1µM
Cc1ccc(-c2nccc(=O)n2CC(=O)N(C)C(C)c2ccco2)cc1 (stereo unspecified)	x	n	x	x	x
CN(CC1CCCO1)c1ncnc2ccc(-c3ccc4c(c3)OCO4)cc12 (stereo unspecified)	x	n	x	x	x	CLK4 KinaseGlo=0.0582µM
O=C(c1ccc(F)cc1)N1c2nc(-c3ccco3)nn2C2(CCCCC2)[C@@H]2CCCC[C@@H]21	n	n	n	n	n
Cc1cc(C)nc(NC(=S)N2CCN(c3ccc4occc4c3)CC2)c1	x	u	x	x	x	Sfp qHTS opt=3.73µM;Bsub HM489 growth=u;Sfp gel opt=3.98µM;Sfp inh SAR2=4.57µM;HSD17B4 counter=u;ALDH1A1 inh=17.1µM
